Many of the other results were omitted from the sample, so hits are more common in it than they were.
NOMO-1 viab: STK33 inhibitor candidate reducing NOMO-1 cell viability; actives 7.5% (n = 37,000); NOMO-1 AML viability, CellTiter-Glo luminescence, 72 h; inhibition, % (test concentration not listed); AID 2330; in the data active = inhibition above about 80%
mut p53 react: re-activators of the mutant p53 pathway; SW480 PUMA-promoter luciferase, p53 mutant reactivation; activation, % at 9.98 µM; actives 1.5% (n = 28,000); AID 624151; in the data active = activation above about 52%
STK33 inh: human STK33 kinase inhibition; AID 2322; inhibition, % at 12.5 µM; actives 0.44% (n = 27,000); ADP-Glo luminescence, MBP substrate; in the data active = inhibition above about 20%
Target sequence (Q9BYT3 whole entry, looked up): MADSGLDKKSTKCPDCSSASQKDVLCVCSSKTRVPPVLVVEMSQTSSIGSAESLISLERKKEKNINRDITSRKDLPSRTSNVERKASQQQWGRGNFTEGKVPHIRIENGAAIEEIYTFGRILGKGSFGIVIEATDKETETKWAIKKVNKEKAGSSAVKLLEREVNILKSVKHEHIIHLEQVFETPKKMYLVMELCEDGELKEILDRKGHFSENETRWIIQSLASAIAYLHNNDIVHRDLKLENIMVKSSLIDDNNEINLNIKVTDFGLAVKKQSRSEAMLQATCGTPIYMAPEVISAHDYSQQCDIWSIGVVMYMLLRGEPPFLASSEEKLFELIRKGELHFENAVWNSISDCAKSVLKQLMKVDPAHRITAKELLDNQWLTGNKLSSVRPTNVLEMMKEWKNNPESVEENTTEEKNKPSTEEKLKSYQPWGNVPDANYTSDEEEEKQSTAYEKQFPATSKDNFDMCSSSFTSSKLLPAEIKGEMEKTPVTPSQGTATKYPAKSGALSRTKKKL
ID4 SMM: binders of human ID4 protein. actives 1.2% (n = 31,000). P47928. calls only. small molecule microarray, Flag-ID4 binding, fluorescence F/B; call rule not given here;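 note: a binder raises fluorescence above local background on the spot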
* marks the source's active call; other numbers are inactive results; i = inactive; . = no result shown; + = active, no number; ! = not confirmed by another sample.

SMILES	NOMO-1 viab	mut p53 react	STK33 inh	ID4 SMM
CCC(Oc1ccccc1)C(=O)Nc1cccc(NC(C)=O)c1 (stereo unspecified)	-2.2	-7.0	3.4	i
COc1ccc(CN(C)C[C@H]2Oc3c(NC(=O)Nc4ccc(C(F)(F)F)cc4)cccc3C(=O)N([C@@H](C)CO)C[C@@H]2C)cc1	101.0*	.	.	.
C[C@H]1CN([C@@H](C)CO)C(=O)c2cccc(NC(=O)c3nc4ccccc4s3)c2O[C@H]1CN(C)Cc1ccc(-c2ccccc2)cc1	50.3	.	.	.
C[C@@H]1CN([C@H](C)CO)C(=O)c2cccc(NC(=O)c3nc4ccccc4s3)c2O[C@H]1CN(C)Cc1ccc(C(=O)O)cc1	11.4	.	.	.
C[C@H](CO)N1C[C@H](C)[C@H](CN(C)S(=O)(=O)c2cccs2)OCCCC[C@H](C)Oc2ccc(NS(C)(=O)=O)cc2C1=O	.	-2.0	.	i
C[C@H]1CN([C@@H](C)CO)C(=O)Cc2cc(NC(=O)Cc3cn(C)c4ccccc34)ccc2O[C@H]1CN(C)C(=O)Nc1ccc2c(c1)OCO2	-1.8	.	2.8	.
Cc1ccc(S(=O)(=O)Nc2ccc3c(c2)CC(=O)N([C@H](C)CO)C[C@@H](C)[C@@H](CN(C)S(=O)(=O)c2cccs2)O3)cc1	25.7	.	-2.0	.
CC1=CC(C)(C)N2C(=O)C(=O)c3cc(OC(=O)CN4C(=O)c5ccccc5C4=O)cc1c32	115.4*	0.5	5.6	i
C[C@@H]1CN([C@H](C)CO)C(=O)Cc2cc(NS(=O)(=O)c3ccc(F)cc3)ccc2O[C@@H]1CN(C)C(=O)Nc1ccc(F)cc1	0.3	.	0.2	.
C[C@@H]1CN([C@H](C)CO)C(=O)c2cccc(NC(=O)Nc3ccccc3)c2O[C@@H]1CN(C)C(=O)Nc1ccc(C(F)(F)F)cc1	16.1	.	.	.
Cc1cc(C(=O)N(c2ccccc2)C(C)C2CC2)c(Cl)cc1Cl (stereo unspecified)	133.5*	.	.	.
CCC(C)/C=C(C)/C=C/C1=CC2=C(Cl)C(=O)C(C)(OC(C)=O)C(=O)C2=CN1CCCC(=O)O (stereo unspecified)	101.2*	.	-0.8	.
COc1ccc(CN(C)C[C@H]2Oc3c(NC(=O)Nc4ccc(C(F)(F)F)cc4)cccc3C(=O)N([C@H](C)CO)C[C@@H]2C)cc1	94.3*	1.1	.	i
O=C(/C=C/c1ccc(O)cc1)c1ccc(O)cc1O	56.9	.	49.6*	.
COc1ccc(-c2nc3ccccc3s2)cc1NC(=O)COc1ccc(Cl)cc1Cl	6.5	74.1*	-1.9	i
C[C@H](CO)N1C[C@H](C)[C@H](CN(C)C(=O)c2ccccc2)Oc2ncc(/C=C/c3ccccc3)cc2C1=O	.	.	.	i
CCc1ccccc1OCC(=O)Nc1sc2c(c1C(N)=O)CCCC2	35.5	14.8	-5.0	i
C[C@@H]1CN([C@H](C)CO)C(=O)c2cccc(NC(=O)NC3CCCCC3)c2O[C@H]1CN(C)CC1CCCCC1	104.3*	.	.	.
CNC[C@@H]1Oc2ccc(NC(=O)Nc3ccc4c(c3)OCO4)cc2C(=O)N([C@@H](C)CO)C[C@H]1C	17.7	5.1	.	+
COc1cccc(OCc2nc(-c3ccccc3)no2)c1	0.6	112.2*	1.5	i
COc1ccc(NC(=O)N(C)C[C@@H]2Oc3cc(-c4ccncc4)ccc3S(=O)(=O)N([C@H](C)CO)C[C@H]2C)cc1	.	-5.6	.	+
C[C@@H]1CN([C@@H](C)CO)C(=O)Cc2cc(NC(=O)Nc3cccc4ccccc34)ccc2O[C@@H]1CN(C)Cc1ccc2c(c1)OCO2	96.6*	.	2.2	.
Cc1c(C)c(C)c(CSC2CC(=O)N(c3ccccc3)C2=O)c(C)c1C (stereo unspecified)	4.9	.	.	.
COC(=O)Cc1c(C)c2c(OCC(N)=O)cc(C)cc2oc1=O	28.3	-5.7	4.0	i
O=C(CC1(O)C(=O)N(Cc2ccc(Cl)cc2)c2ccccc21)c1cc2ccccc2oc1=O (stereo unspecified)	120.4*	-1.8	0.4	i
SMILES	NOMO-1 viab	mut p53 react	STK33 inh	ID4 SMM
Cc1ccc(-c2csc3ncnc(SCC(=O)Nc4ccc(N(C)C)cc4)c23)cc1	40.6	2.7	0.0	i
COc1cc(NC(=O)CSc2nnc(-c3ccncc3)n2C)cc(OC)c1	10.5	6.4	-0.2	i
C[C@H]1CN([C@@H](C)CO)C(=O)Cc2cc(N(C)C)ccc2O[C@@H]1CN(C)S(=O)(=O)c1ccc(Cl)cc1	8.7	.	3.2	.
COc1ccc(Oc2c(C(F)(F)F)oc3cc(OCC(=O)Nc4ccccc4F)ccc3c2=O)cc1	95.8*	-38.9	5.8	i
COc1ccccc1CCNC(=O)c1cc(-c2ccncc2)nc2ccc(Br)cc12	93.5*	-14.2	-1.0	i
NC(=NCc1ccccc1)NC(=O)c1nc(Cl)c(N)nc1N	91.0*!	.	2.2	i
COC(=O)c1ccccc1NC(=O)COc1ccccc1F	-11.8	43.1	0.8	i
Cc1c(OCC(=O)Nc2ccc3c(c2)OCCO3)ccc2c1oc(=O)c1ccccc12	-11.3	33.7	17.8	i
COc1ccc(NC(=O)c2cc(-c3ccccn3)nc3c(C)cc(C)cc23)c([N+](=O)[O-])c1	68.3	-59.4	0.1	i
O=C1O[C@H](c2ccccc2)[C@H](c2ccccc2)N2[C@H]1[C@@H](C(=O)N1CCCCCCC1)[C@]1(C(=O)Nc3ccccc31)[C@H]2c1ccc(OCCO)cc1	.	.	17.0	i
C[C@@H]1CN([C@H](C)CO)C(=O)c2cc(NC(=O)Nc3ccc(C(F)(F)F)cc3)ccc2O[C@@H]1CN(C)S(=O)(=O)c1ccccc1	45.4	.	.	.
CC1C(c2ccccc2)O/C(=N\S(=O)(=O)c2ccc(Cl)cc2)N1C (stereo unspecified)	0.9	.	.	.
Cc1ccccc1NC(=O)CCC(=O)OC1CCC(C(C)(C)C)CC1 (stereo unspecified)	92.8*	.	.	.
C[C@H](CO)N1C[C@H](C)[C@@H](CN(C)C(=O)Nc2ccccc2F)Oc2cc(-c3ccc(C(=O)N(C)C)cc3)ccc2S1(=O)=O	.	-7.7	.	+
COc1ccc(/C=C2\Oc3cc(O)cc(O)c3C2=O)cc1O	8.2	2.9	31.4*	i
CCOc1ccc(NC(=O)CSc2n[nH]c(-c3ccc(Cl)cc3)n2)cc1	-3.7	-1.5	-4.3	i
C[C@H]1CN([C@@H](C)CO)C(=O)Cc2cc(NC(=O)Nc3ccccc3)ccc2O[C@H]1CN(C)S(=O)(=O)c1ccccc1	39.1	.	-3.7	.
Cc1nc(Oc2ccc(NC(=O)c3ccccc3)cc2)c2c3c(sc2n1)CCC3	132.9*	.	.	.
Cc1ccc(S(=O)(=O)N(C)C[C@@H]2Oc3ccc(NC(=O)Nc4ccc(C(F)(F)F)cc4)cc3CC(=O)N([C@H](C)CO)C[C@@H]2C)cc1	126.1*	.	2.2	.
CC(=O)c1cccc(NC(=O)CNS(=O)(=O)c2ccc(Br)cc2)c1	25.7	18.8	-4.3	i
C[C@@H]1CN([C@H](C)CO)C(=O)Cc2cc(NC(=O)Nc3cccc4ccccc34)ccc2O[C@H]1CN(C)Cc1ccc(C(F)(F)F)cc1	105.4*	.	2.3	.
C[C@H](CO)N1C[C@H](C)[C@H](CN(C)Cc2ccc(C(=O)Nc3ccccc3N)cc2)Oc2ccc(NC(=O)Cc3ccccc3)cc2CC1=O	127.9*	.	.	.
Cc1noc(C)c1NC(=O)Nc1ccc2c(c1)CC(=O)N([C@H](C)CO)C[C@@H](C)[C@H](CN(C)CC1CC1)O2	-24.8	8.2	-2.2	.
O=C(c1ccccc1)c1ccc2nc(-c3cccc(NC(=O)C4CCCO4)c3)[nH]c2c1 (stereo unspecified)	100.1*	15.8	7.3	i
CC(C)NC(=O)Nc1ccc2c(c1)C(=O)N([C@H](C)CO)C[C@@H](C)[C@@H](CN(C)S(=O)(=O)c1ccc(F)cc1)O2	11.1	.	.	.

Bioassay records from PubChem BioAssay.
